A short description of test [1]: binders of probe aFSTL3 on microarray, primary screen, stem cell growth factor project, biochemical, small-molecule microarray, fluorescence 635/667 (AID 1064).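 Note: measures binding of the biotinylated anti-FSTL3 antibody to printed compounds.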 The following applies: higher = more signal.
A short description of test [2]: binders from COS7 lysate, DM2A8 probe, primary screen, torsin A project, cell lysate, small-molecule microarray, fluorescence 635/667 (AID 1065). The following applies: higher = more signal, COS7 lysate expressing mutant human TOR1A.
Test [3] in a line: binders of probe aFGF2 on microarray, primary screen, stem cell growth factor project, biochemical, small-molecule microarray, fluorescence 635/667 (AID 1067).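 Note: measures binding of biotinylated aFGF2 protein to printed compounds on slides; z-score merges feature fluorescence and signal-to-noise across triplicate slides.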 The settings on record: higher = more signal.
A short description of test [4]: binders of probe aFGF10 on microarray, primary screen, stem cell growth factor project, biochemical, small-molecule microarray, fluorescence 635/667 (AID 1071).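 Note: score merges 667 nm spot intensity and signal to noise from triplicate slides.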 The settings on record: higher = more signal.
Test [5] deals with Neurogenic locus notch homolog protein 2 (Homo sapiens) (UniProt Q04721). Nature of the test: Notch2 binders on small-molecule microarrays, primary screen, biochemical, small-molecule microarray, 635 nm fluorescence, stem cell growth factors (AID 1073). The following applies: Notch2 binding, higher = more signal.
Chain of Neurogenic locus notch homolog protein 2 (Homo sapiens) (Q04721 whole entry, looked up, canonical isoform): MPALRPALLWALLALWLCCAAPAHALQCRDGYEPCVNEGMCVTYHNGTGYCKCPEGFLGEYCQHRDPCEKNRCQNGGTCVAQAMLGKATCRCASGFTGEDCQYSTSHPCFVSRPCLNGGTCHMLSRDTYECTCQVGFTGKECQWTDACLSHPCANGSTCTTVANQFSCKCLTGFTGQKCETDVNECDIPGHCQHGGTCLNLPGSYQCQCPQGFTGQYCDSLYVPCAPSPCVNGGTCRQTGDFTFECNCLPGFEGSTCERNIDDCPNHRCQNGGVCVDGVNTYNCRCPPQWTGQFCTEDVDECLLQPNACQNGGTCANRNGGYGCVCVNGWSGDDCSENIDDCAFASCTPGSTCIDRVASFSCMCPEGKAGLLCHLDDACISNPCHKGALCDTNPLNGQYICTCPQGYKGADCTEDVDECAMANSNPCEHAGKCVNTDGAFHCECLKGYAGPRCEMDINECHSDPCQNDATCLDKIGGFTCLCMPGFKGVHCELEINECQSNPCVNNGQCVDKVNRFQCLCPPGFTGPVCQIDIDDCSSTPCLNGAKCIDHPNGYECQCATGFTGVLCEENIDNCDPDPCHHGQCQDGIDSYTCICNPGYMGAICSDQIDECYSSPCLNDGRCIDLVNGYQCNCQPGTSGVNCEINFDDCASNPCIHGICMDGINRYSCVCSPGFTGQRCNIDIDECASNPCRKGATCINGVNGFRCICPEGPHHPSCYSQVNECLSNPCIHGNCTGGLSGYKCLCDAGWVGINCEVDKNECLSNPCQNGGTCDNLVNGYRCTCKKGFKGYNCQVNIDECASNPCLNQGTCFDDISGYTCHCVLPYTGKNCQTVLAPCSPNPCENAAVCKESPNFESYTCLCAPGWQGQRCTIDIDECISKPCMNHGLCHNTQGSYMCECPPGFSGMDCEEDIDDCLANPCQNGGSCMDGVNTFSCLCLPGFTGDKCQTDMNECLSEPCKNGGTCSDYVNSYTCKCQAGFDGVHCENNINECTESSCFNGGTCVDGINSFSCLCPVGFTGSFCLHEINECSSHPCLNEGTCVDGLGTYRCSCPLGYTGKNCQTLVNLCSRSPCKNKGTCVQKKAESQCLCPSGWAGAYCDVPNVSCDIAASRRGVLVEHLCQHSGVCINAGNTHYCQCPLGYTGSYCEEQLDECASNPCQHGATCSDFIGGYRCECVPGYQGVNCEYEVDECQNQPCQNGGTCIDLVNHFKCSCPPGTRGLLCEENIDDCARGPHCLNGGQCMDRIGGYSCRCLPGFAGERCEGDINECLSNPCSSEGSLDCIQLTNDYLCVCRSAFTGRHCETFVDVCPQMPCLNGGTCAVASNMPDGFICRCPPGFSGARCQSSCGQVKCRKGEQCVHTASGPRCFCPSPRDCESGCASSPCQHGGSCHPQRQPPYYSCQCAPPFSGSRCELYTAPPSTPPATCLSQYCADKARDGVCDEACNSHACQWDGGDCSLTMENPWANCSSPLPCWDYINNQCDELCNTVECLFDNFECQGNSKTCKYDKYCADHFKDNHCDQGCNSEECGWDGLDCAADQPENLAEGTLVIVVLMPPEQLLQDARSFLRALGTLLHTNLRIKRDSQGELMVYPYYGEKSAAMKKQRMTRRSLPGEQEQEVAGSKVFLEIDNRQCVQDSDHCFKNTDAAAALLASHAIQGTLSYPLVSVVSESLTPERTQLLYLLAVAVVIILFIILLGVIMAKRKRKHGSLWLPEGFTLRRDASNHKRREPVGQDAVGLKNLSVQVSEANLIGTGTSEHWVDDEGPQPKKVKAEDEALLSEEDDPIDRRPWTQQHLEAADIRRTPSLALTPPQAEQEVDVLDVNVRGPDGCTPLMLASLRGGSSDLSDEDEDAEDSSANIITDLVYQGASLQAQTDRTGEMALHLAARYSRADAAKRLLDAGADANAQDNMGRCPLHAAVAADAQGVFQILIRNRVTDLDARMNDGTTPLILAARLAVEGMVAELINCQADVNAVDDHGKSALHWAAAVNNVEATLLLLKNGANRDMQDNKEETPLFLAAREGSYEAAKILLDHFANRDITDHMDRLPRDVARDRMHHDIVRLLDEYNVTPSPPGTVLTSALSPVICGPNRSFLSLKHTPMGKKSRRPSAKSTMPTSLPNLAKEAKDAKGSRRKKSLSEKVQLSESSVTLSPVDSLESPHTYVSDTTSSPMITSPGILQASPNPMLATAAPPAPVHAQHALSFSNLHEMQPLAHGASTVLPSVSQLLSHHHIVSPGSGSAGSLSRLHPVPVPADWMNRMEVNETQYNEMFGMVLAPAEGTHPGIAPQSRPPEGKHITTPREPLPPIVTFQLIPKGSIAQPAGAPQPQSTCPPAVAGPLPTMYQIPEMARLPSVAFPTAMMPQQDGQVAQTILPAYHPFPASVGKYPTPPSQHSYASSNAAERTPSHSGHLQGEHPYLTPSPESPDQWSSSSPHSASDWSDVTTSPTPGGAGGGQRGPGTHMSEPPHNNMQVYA
The target in test [6] is Pro-neuregulin-1, membrane-bound isoform (Homo sapiens) (UniProt Q02297). Briefly: NRG1 binders on small-molecule microarrays, primary screen, psychiatric disease protein project, biochemical, small-molecule microarray, fluorescence 635/667 (AID 1075).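 Note: score combines 667 nm spot fluorescence with signal to noise.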 The settings on record: NRG1 binding, 635 nm fluorescence, higher = more signal.
Chain of Pro-neuregulin-1, membrane-bound isoform (Homo sapiens) (Q02297 whole entry, looked up, the tested form may be a part, canonical isoform): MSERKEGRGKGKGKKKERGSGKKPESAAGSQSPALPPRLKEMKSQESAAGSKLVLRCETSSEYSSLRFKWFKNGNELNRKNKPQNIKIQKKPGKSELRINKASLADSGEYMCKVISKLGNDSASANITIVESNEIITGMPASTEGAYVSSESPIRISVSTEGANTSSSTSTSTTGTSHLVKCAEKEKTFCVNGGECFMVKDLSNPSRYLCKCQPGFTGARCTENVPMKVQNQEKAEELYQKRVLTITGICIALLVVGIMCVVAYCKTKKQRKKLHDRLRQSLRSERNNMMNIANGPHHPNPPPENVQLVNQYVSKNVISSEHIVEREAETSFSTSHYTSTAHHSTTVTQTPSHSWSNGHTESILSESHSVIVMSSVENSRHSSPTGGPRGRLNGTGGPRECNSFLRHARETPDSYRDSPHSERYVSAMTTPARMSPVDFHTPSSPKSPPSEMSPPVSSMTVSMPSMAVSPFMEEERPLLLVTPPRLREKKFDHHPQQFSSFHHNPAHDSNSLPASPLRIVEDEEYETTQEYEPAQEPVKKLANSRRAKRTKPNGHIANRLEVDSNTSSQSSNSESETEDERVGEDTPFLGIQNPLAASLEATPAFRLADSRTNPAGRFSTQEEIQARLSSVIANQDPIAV
The subject of test [7] is Neuregulin-1 EGF-like domain. Briefly: binders of neuregulin-1 EGF-like domain, primary screen, biochemical, small-molecule microarray, 635 nm fluorescence (AID 1081).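 Note: binding of the protein to compounds printed on small-molecule microarray slides.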 The settings on record: small-molecule microarray binding, higher = more signal.
Test [8] is described as follows: FRG1 promoter luciferase signal modulators, primary screen, FRG1 inhibition for FSHD, cell-based, C2C12 myotubes, firefly/Renilla luciferase, luminescence (AID 1084). The following applies: higher = more signal, called active from +8 up or from −8 down.
A short description of test [9]: binders of probe aFST on microarray, primary screen, stem cell growth factor project, biochemical, small-molecule microarray, fluorescence 635/667 (AID 1086).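 Note: score merges 667 nm fluorescence with signal-to-noise of each printed compound spot.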 The following applies: higher = more signal.
Test [10] is described as follows: binders of probe aHhip on microarray, primary screen, stem cell growth factor project, biochemical, small-molecule microarray, fluorescence 635/667 (AID 1087).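 Note: score merges spot fluorescence at 667nm with spot signal to noise ratio.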 The following applies: higher = more signal.
Test [11] has as its system PRMT1 (protein arginine N-methyltransferase 1). Nature of the test: PRMT1 binders on small-molecule microarrays, primary screen, biochemical, small-molecule microarray, 635 nm fluorescence (AID 1088).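 Note: binding of Prmt1 protein to compounds spotted on small-molecule microarray slides.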 The following applies: small-molecule microarray binding, higher = more signal.
The nature of test [12]: yeast growth modulation, basal conditions, primary screen, YJM789 clinical isolate, OD600, 24 h (AID 1089).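 Note: growth of clinical yeast isolate S. cerevisiae YJM 789 seeded 1000 cells per well; test concentration not given here.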 The settings on record: S. cerevisiae YJM789 growth, higher = more signal, called active from +8 up or from −8 down.
Test [13] is described as follows: fission yeast growth modulation, primary screen, strain 972, OD600, 24 h, no modulator (AID 1090).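 Note: basal condition with compound alone and no growth modifier present; test concentration not given here.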 The settings on record: S. pombe 972 growth, higher = more signal, called active from +8 up or from −8 down.
Test [14] in a line: S. cerevisiae growth modulation with rapamycin, primary screen, strain BY4716, OD600, 96 h (AID 1091). Note: test concentration not given here. The settings on record: higher = more signal, called active from +8 up or from −8 down.
In test [15] the target is Torsin-1A-interacting protein 2 (Homo sapiens) (UniProt Q8NFQ8). Briefly: LULL1 binders on small-molecule microarray, primary screen, cell lysate, human LULL1 lysate, 635/667 nm fluorescence (AID 1092).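 Note: probe is lysate of COS7 cells overexpressing human LULL1; score merges per-feature 667 nm fluorescence with signal-to-noise.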 The following applies: hLULL1 lysate binding, 635 nm fluorescence, higher = more signal.
Chain of Torsin-1A-interacting protein 2 (Homo sapiens) (Q8NFQ8 whole entry, looked up): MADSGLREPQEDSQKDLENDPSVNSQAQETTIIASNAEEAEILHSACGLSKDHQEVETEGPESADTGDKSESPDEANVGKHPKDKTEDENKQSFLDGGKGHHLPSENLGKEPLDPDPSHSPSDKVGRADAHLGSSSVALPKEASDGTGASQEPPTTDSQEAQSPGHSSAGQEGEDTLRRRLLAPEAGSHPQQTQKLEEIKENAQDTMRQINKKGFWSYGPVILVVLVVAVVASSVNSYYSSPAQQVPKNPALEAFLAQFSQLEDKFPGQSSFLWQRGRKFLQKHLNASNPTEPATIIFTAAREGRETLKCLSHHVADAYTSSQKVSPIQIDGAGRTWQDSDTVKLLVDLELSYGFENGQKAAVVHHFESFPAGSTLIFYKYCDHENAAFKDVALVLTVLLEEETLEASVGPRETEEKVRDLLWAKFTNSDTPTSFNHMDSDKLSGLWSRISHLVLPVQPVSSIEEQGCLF
Test [16] in a line: E. coli growth modulation, two-sided OD650, primary screen, E. coli filamentation project, strain DRC41, 24 h (AID 1093).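 Note: MC1000 strain lacking acrAB efflux and sulA so SOS filamentation is blocked; test concentration not given here.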 The following applies: OD650, 24 h, higher = more signal, called active from +8 up or from −8 down.
Test [17] in a line: small-molecule microarray binders of probe aLefty2, primary screen, biochemical, biotinylated probe, 635/667 nm fluorescence (AID 1094).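 Note: score merges spot fluorescence near 667 nm with spot signal-to-noise ratio.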 The following applies: higher = more signal.
The test system of test [18] is Noggin (protein binding on small-molecule microarray). Briefly: Noggin binders on small-molecule microarray, primary screen, biochemical, 635/667 nm fluorescence (AID 1095).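 Note: score merges 667 nm feature fluorescence with signal to noise over triplicate slides.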 The settings on record: 635 nm fluorescence, higher = more signal.
Test [19] deals with Neurogenic locus notch homolog protein 3 (Homo sapiens) (UniProt Q9UM47). Briefly: NOTCH3 binders on small-molecule microarray, primary screen, biochemical, 635/667 nm fluorescence (AID 1096). The following applies: NOTCH3 binding, 635 nm fluorescence, higher = more signal.
A short description of test [20]: small-molecule microarray binders of probe aEGFR, primary screen, biochemical, biotinylated probe, 635/667 nm fluorescence (AID 1097).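 Note: probe is a biotinylated anti-EGFR antibody binding compounds printed on slides; score combines fluorescence near 667 nm and signal to noise of each spot.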 The settings on record: higher = more signal.

Calls of active or inactive are those of the source.

As for `CC1=C([C@H](O)CCc2ccccc2)[C@H](CO)n2c(=O)n(-c3ccccc3)c(=O)n2C1`, the composite z-score is -0.312 in test [1]; -0.322 in [2]; -0.159 in test [3]; 0.0052 in test [4]; -0.371 in test [5]; -0.355 in test [6]. The composite z-score in [7] was -0.56; in [9], -0.429; in [10] it was -0.236; in [11] it was -0.0416; in test [15], -0.478; in test [17] it was -0.355. In addition, the values for the composite z-score in test [18], in test [19] and in [20] were 0.0865, -0.696 and -0.211, respectively. Also, the z-score was -0.973 (inactive) in [8]; -1.02 (inactive) in test [12]; -1.03 (inactive) in test [13]; -0.539 (inactive) in test [14]; 1.87 (inactive) in test [16].
On to `CN(C)CCCCNC(=O)[C@H]1C[C@H]2C(=O)N3CCC[C@H]3C(=O)N2[C@H]1c1cccc(OCCO)c1`, for which the composite z-score was 0.429 in test [1]; 0.76 in test [2]; -0.0386 in [3]; 0.0348 in [4]; -0.182 in [5]; 1.94 in [6]. In addition, the composite z-score in test [7] amounted to 1.28; in test [9] it was 0.081; in [10], 0.565; in test [11], 1.1; in [15] it was 3.09; in test [17] it was 0.0164. For the same compound, the results for the composite z-score in [18], in test [19] and in [20] were 0.866, 0.476 and -0.0968, respectively. Besides, the z-score in [8] was 3.81 (inactive); in test [12] it was 0.752 (inactive); in [13] it was 1.68 (inactive); in test [14], 0.751 (inactive); in test [16], -0.101 (inactive).
`COCC(=C=CC[C@H](O)c1ccccc1OCCO)C[C@H](O)COCc1ccccc1`: the composite z-score is -0.287 in test [1]; 0.584 in test [2]; -0.0004 in test [3]; 1.3 in [4]; 0.41 in test [5]; 1.22 in [6]. The composite z-score in test [7] is 0.571; in test [9], 0.092; in [10], 0.107; in test [11] it was 1.55; in test [15], 2.71; in test [17], -0.0113. The values for the composite z-score in test [18], in test [19] and in [20] were 0.513, 0.271 and 0.312, respectively. Further, the z-score in test [8] was 0.291 (inactive); in test [12] it was -0.16 (inactive); in [13], -1.15 (inactive); in test [14], -0.619 (inactive); in test [16], -0.111 (inactive).
Take `C=CCC(OC(C)=O)[C@@H]1[C@@H](N(Cc2ccc(-c3cccc(C(F)(F)F)c3)o2)C(=O)c2ccc(-c3ccccc3)cc2)c2cc(OCCCO)ccc2N1C(=O)c1ccc2ccccc2c1` (stereo not given in full): the composite z-score is -0.071 in test [1]; -0.651 in test [2]; -0.105 in test [3]; -0.117 in test [4]; 0.311 in test [5]; -0.0973 in test [6]. Also, the composite z-score in test [7] is -0.373; in test [9], 0.543; in test [10], -0.0618; in test [11] it was -1.39; in [15] it was 0.254; in test [17], -0.0485. Besides, the composite z-score was 0.28 in [18], 0.461 in test [19] and -0.0828 in test [20]. For the same compound, the z-score in test [8] is -0.274 (inactive); in test [12] it was 0.729 (inactive); in [13], 1.16 (inactive); in test [14], 0.136 (inactive); in test [16] it was -0.28 (inactive).
`C=CC[C@@]1(C(=O)N(C)C)N=C(c2ccc(OCCCO)cc2)O[C@@H]1c1ccccc1CN=[N+]=[N-]`: the composite z-score in [1] was 0.151; in [2], 0.448; in [3] it was -0.0004; in test [4], 1.01; in [5], 1.61; in test [6], 1.68. Further, the composite z-score was determined as 1.17 in test [7]; 1.18 in test [9]; 0.0373 in test [10]; 1.55 in test [11]; 3.33 in test [15]; 0.264 in test [17]. Also, the composite z-score is 1.77 in test [18], 1.07 in test [19] and 0.538 in [20]. Besides, the z-score in test [8] is -2.64 (inactive); in [12], -0.127 (inactive); in test [13], -0.0815 (inactive); in test [14], -0.64 (inactive); in test [16] it was 1.42 (inactive).

The record behind these values is PubChem BioAssay.
